# PubChem BioAssay (NCATS)
# A number with no mark means an inactive call. Records with an inconclusive call do not appear. Calls of active or inactive are those of the source. Unless noted, the call rests on the fitted dose curve; in most records, active means well fitted curve in the direction sought with a large enough effect; inconclusive means small, poorly fitted or top-dose-only effect, or another doubt; inactive means no such curve, though single readings can be large; an effect the other way counts as inactive or inconclusive.
# Columns and labels:
# [1] = molecular target: Lysosomal acid glucosylceramidase (Homo sapiens) (UniProt P04062); assay: Glucocerebrosidase-p2 (AID 348; in the data active means potency below about 10 µM; further: potency means the concentration at half of the fitted maximal effect); conditions: purified GBA, blue fluorogenic substrate, 40 min
# Chain of Lysosomal acid glucosylceramidase (Homo sapiens) (P04062 whole entry, looked up): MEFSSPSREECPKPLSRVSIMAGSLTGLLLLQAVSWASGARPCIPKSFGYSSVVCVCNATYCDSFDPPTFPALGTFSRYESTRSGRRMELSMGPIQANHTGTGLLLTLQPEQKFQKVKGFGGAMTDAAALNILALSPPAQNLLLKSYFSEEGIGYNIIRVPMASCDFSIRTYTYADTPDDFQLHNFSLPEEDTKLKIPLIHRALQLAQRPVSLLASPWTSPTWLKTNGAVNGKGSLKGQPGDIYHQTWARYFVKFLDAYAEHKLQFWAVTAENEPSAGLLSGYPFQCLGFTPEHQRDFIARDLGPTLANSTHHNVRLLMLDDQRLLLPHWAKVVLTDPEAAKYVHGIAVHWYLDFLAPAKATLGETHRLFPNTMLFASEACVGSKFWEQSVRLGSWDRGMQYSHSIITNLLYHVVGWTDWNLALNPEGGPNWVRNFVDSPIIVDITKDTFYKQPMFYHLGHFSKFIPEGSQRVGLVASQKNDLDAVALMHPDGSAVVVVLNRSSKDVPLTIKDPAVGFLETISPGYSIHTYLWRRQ
# Method in brief: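 Normal human glucocerebrosidase (0.2 nM) with blue fluorogenic substrate (80 uM final) in citrate/phosphate pH 5.9 with 10mM sodium taurocholate, 0.01% tween-20; 40 min RT, NaOH/glycine stop; fluorescence Ex 365/Em 440; AC50 from a titration from 0.6 nM upwards.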
# [2] = AP1 Signaling Pathway (AID 357; active means well fitted curve in either direction with a large enough effect, not every such curve was filed as active; further: on the % scale 0 is the no-effect control and ±100 the full control effect); conditions: ME-180 AP-1-bla reporter, EGF-induced, beta-lactamase ratio, 5 h; at 7.69 µM (top of the series) unless noted
# Method in brief: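 ME-180 cells with beta-lactamase reporter under AP-1 response element, stimulated with EC50 EGF; compounds tested in titration series, 5 h at 37 °C. CCF4 substrate added 2.5 h at room temperature; 460/530 nm emission ratio gave %activity and AC50.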
# [3] = molecular target: Cytochrome P450 1A2 (Homo sapiens) (UniProt P05177); assay: p450-cyp1a2 (AID 410; calls by dose curve; further: potency means the concentration at half of the fitted maximal effect;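 on activity change, negative = inhibition: -100% = full effect of reference inhibitor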); conditions: recombinant CYP1A2, luciferin-ME demethylation, luminescence; series mostly up to 11.4 µM
# Chain of Cytochrome P450 1A2 (Homo sapiens) (P05177 whole entry, looked up): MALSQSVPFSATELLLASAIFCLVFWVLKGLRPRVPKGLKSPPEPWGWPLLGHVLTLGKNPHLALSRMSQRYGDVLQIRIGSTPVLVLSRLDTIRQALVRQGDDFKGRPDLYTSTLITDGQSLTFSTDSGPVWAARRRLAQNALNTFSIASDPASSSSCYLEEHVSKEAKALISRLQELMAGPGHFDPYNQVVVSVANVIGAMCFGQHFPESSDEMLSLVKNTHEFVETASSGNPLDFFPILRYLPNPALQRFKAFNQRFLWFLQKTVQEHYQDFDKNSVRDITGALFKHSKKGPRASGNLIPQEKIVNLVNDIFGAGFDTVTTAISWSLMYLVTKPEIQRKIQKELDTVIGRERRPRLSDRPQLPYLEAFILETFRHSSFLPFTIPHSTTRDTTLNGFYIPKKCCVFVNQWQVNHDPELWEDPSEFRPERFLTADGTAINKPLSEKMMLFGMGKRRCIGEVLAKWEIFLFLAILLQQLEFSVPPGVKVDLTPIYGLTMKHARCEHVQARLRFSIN
# Method in brief: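 Read-out is luminescence from luciferin produced by CYP1A2 demethylation of Luciferin-ME (100uM, at Km). Detection reagent stopped the 60 min NADPH-dependent reaction; signals were normalized to 57 uM furafylline.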
# [4] = NFAT Signaling Pathway (AID 444; active means well fitted curve in either direction with a large enough effect, not every such curve was filed as active;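 further: carbachol stimulus at about its EC50 of 1 µM final; on the % scale 0 is the no-effect control and ±100 the full control effect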); conditions: Jurkat NFAT-bla M1, carbachol, beta-lactamase ratio, 5 h; at 7.69 µM (top of the series) unless noted
# Method in brief: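 Jurkat cells carrying an NFAT-driven β-lactamase reporter and co-transfected muscarinic M1 receptor were treated with compound plus carbachol (1 uM final, an EC50 level) for 5 h at 37 °C. CCF4 loading followed for 1 h at RT; 460/530 nm ratio gave %activity.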
# [5] = Stat Signaling Pathway (AID 446; active means well fitted curve in either direction with a large enough effect, not every such curve was filed as active;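 further: ME-180 cervical cancer cells given 40 pM IL-6 alongside compound; SIE-controlled beta-lactamase reporter measured as 460/530 nm FRET emission ratio; on the % scale 0 is the no-effect control and ±100 the full control effect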); conditions: ME-180 (cervical carcinoma) SIE beta-lactamase reporter, IL-6 stimulated, 5 h; at 7.69 µM (top of the series) unless noted
# Method in brief: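 Emission at 460 and 530 nm (excitation 405 nm) reports SIE-controlled beta-lactamase in ME-180 cells. Cells received compound with 40 pM IL-6 for 5 hrs at 37 C; data scaled between 300 pM IL-6 and 125 nM JAK-inhibitor controls.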
# [6] = molecular target: Glucocorticoid receptor (Homo sapiens) (UniProt P04150); assay: GR-EFC Redistribution (AID 451; calls by dose curve; further: potency means the concentration at half of the fitted maximal effect); conditions: CHO-K1 GR-EFC translocation, beta-gal luminescence, 2 h
# Chain of Glucocorticoid receptor (Homo sapiens) (P04150 whole entry, looked up, the tested form may be a part): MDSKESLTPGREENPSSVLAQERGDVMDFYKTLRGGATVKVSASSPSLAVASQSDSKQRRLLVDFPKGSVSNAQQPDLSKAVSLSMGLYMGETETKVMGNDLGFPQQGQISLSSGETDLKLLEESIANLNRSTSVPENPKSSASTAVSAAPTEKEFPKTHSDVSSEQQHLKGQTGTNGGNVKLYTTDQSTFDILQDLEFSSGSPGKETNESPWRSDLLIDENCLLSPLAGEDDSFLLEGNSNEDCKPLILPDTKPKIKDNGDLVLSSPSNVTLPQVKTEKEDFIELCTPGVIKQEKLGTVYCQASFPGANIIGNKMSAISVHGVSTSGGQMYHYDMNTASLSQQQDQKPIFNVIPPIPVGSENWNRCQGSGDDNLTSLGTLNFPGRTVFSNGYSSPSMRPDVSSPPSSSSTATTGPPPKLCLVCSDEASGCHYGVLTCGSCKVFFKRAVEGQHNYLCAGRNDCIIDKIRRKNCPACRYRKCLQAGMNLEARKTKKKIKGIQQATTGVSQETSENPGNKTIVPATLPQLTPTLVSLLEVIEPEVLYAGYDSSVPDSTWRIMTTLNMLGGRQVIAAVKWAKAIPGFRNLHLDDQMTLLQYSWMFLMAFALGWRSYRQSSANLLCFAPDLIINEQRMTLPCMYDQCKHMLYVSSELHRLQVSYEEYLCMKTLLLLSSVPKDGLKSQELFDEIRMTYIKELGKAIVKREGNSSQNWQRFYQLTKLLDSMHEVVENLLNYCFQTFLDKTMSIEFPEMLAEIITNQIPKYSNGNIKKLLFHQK
# Method in brief: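 CHO-K1 cells stably expressing nuclear-localized β-gal enzyme acceptor and GR fused C-terminally to the enzyme donor fragment; ligand-driven nuclear translocation restores β-gal by complementation. Compounds titrated up to 46 uM final, 2 h at 37 °C; luminescence read.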
# [7] = molecular target: Mitogen-activated protein kinase 10 (Mus musculus) (UniProt Q61831); assay: JNK3 AlphaScreen Assay (AID 530; active means well fitted curve in either direction with a large enough effect, not every such curve was filed as active;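 further: kinase came from lysate of stimulated human HepG2 cells; signal reports phosphorylation of biotinylated GST-cJun 1-79 at Ser73 with 10 µM ATP; on the % scale 0 is the no-effect control and ±100 the full control effect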); conditions: JNK3 lysate, c-Jun phosphorylation; series mostly up to 11.4 µM
# Method in brief: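 Biotinylated GST-cJun(1-79) served as substrate for JNK3 in HepG2 lysates stimulated with IL-1beta and TNF-alpha. ATP was 10 uM final, pH 7.6. Ser73 phosphorylation was quantified by AlphaScreen (680 nm excitation).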
# [8] = molecular target: 3',5'-cyclic-AMP phosphodiesterase 4B (Homo sapiens) (UniProt Q07343); assay: qHTS Assay for Inhibitors of PDE-IV (AID 607; active means well fitted activation curve with a large enough effect in the main read-out, with a control signal flat, not every such curve was filed as active; further: % of control where 0% means no effect); conditions: HEK293 ACTOne CNG channel cells, membrane potential fluorescence; series mostly up to 22.9 µM
# Chain of 3',5'-cyclic-AMP phosphodiesterase 4B (Homo sapiens) (Q07343 whole entry, looked up): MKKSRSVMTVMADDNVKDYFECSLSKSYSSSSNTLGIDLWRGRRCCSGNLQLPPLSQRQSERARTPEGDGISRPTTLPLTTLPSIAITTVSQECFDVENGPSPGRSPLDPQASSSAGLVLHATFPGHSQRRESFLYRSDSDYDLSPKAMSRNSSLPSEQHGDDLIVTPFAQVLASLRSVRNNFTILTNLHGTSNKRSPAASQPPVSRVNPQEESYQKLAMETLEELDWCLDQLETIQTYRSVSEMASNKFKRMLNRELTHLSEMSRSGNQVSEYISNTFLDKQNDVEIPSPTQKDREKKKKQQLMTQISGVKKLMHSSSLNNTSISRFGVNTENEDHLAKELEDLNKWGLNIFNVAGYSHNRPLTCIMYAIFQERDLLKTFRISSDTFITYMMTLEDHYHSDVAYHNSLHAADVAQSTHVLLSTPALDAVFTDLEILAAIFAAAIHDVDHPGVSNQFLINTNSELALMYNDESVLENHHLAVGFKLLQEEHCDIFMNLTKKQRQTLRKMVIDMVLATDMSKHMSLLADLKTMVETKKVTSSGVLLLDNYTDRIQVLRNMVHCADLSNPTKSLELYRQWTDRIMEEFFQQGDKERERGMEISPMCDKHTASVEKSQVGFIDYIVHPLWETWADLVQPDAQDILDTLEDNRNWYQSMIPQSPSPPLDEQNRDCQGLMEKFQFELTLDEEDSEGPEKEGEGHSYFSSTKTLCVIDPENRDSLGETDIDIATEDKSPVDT
# Method in brief: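 The readout is membrane depolarisation from a cAMP-sensing CNG channel, detected with a potential dye at ex 535/em 590. Cells were HEK293-derived (endogenous PDE-IV) at 1000 cells/well, titrated up to 22.9 uM final.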
# [9] = molecular target: Cytochrome P450 3A4 (Homo sapiens) (UniProt P08684); assay: qHTS Assay for Activators of Cytochrome P450 3A4 (AID 885); conditions: recombinant CYP3A4, Luciferin-PPXE luminescence, 60 min; series mostly up to 11.4 µM; further: nearly all actives have a fitted effect of over 65% in size
# Chain of Cytochrome P450 3A4 (Homo sapiens) (P08684 whole entry, looked up): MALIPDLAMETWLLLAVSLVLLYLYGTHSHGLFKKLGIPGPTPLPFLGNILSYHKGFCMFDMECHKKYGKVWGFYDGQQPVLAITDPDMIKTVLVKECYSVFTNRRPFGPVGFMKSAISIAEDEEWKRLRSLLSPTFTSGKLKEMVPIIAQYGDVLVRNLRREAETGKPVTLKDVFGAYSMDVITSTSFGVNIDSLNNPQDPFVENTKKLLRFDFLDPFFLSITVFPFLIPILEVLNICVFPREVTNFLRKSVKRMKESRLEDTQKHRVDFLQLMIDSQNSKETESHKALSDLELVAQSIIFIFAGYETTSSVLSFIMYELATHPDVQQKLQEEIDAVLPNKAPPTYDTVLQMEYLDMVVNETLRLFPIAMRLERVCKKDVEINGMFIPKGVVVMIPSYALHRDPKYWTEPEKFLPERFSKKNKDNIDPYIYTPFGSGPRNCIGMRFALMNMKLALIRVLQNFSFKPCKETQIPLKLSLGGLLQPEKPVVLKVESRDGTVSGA
# Method in brief: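 Activators are scored by enhanced luminescence from CYP3A4 conversion of luciferin-PPXE (25uM, equal to KM) to luciferin, after 60 min at RT with an NADPH-regenerating system.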
# [10] = molecular target: Tyrosyl-DNA phosphodiesterase 1 (Homo sapiens) (UniProt Q9NUW8); assay: Confirmation Assay for Inhibitors of Tyrosyl-DNA Phosphodiesterase (TDP1) (AID 489007); conditions: recombinant human TDP1 enzymatic activity, dose-response; further: potency means the concentration at half of the fitted maximal effect; nearly all actives have a fitted effect of over 40% in size
# Chain of Tyrosyl-DNA phosphodiesterase 1 (Homo sapiens) (Q9NUW8 whole entry, looked up): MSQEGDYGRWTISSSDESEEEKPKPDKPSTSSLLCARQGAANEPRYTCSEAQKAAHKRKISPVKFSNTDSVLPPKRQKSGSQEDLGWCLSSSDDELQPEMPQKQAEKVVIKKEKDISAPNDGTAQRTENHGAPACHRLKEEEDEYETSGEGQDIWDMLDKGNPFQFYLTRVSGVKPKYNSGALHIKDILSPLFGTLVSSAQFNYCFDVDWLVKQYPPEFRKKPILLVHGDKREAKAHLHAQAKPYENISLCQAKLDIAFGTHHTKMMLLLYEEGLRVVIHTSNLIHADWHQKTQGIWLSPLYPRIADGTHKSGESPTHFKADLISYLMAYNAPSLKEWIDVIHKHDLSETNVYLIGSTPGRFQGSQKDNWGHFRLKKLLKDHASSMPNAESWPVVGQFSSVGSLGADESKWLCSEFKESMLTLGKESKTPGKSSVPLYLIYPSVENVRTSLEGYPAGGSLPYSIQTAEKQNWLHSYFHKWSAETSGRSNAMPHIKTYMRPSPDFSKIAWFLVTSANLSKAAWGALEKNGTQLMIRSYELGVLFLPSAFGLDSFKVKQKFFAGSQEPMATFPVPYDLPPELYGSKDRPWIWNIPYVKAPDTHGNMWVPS
# Method in brief: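 Loss of AlphaScreen signal reports Tdp1 cleavage of a dual-labelled DNA substrate. Conditions: 1 nM E. coli-derived enzyme, 15 nM substrate, 15 min compound preincubation, 5 min reaction, 10 min bead incubation, all at room temperature.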
# [11] = molecular target: ATP-dependent 6-phosphofructokinase (Trypanosoma brucei brucei) (UniProt O15648); assay: qHTS Assay to Find Inhibitors of T. brucei phosphofructokinase: hit validation (AID 492961); conditions: T. brucei PFK, ADP-Glo luminescence; series mostly up to 51.4 µM
# Chain of ATP-dependent 6-phosphofructokinase (Trypanosoma brucei brucei) (O15648 whole entry, looked up): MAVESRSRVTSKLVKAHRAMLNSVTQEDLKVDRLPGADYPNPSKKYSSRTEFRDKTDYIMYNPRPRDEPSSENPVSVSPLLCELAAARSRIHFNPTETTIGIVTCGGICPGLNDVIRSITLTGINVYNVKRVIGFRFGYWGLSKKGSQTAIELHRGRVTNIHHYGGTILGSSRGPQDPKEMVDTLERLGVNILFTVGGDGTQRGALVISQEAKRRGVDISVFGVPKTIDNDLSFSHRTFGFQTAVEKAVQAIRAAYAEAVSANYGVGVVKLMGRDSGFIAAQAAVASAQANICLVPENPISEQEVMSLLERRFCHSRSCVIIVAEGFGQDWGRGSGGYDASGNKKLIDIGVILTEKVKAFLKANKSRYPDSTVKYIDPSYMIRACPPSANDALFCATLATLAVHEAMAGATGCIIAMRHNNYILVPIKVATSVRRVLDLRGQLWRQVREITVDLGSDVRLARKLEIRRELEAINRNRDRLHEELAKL
# Method in brief: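 Reaction: 0.1 M triethanolamine pH 8.0, 5 mM MgCl2, F6P 0.5 mM, ATP 0.1 mM, PFK 1.25 nM, 45 min RT. Read-out: ADP-Glo luminescence. Analysis: concentration-response fits, classed by r2 and efficacy.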
# [12] = molecular target: Ubiquitin carboxyl-terminal hydrolase 1 (Homo sapiens) (UniProt O94782); assay: Inhibitors of USP1/UAF1: Pilot qHTS (AID 504865); conditions: purified USP1/UAF1, Ub-rhodamine cleavage fluorescence; series mostly up to 114 µM;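 further: rhodamine fluorescence freed from ubiquitin-rhodamine substrate followed over time; top concentration of the series differs between compounds; on the % scale 0 is the no-effect control and ±100 the full control effect; nearly all actives have a fitted effect of over 35% in size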
# Method in brief: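 USP1/UAF1 complex (1nM) preincubated with compound 15 min at room temperature, then Ub-Rho substrate (150nM final) added. Fluorescence read kinetically at 480/540 nm, 6 reads every 60 seconds. Buffer: 50mM HEPES pH 7.8, 0.5mM EDTA, 0.1 mg/ml BSA, 1mM TCEP, 0.01% Tween-20.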
# [13] = molecular target: Luciferin 4-monooxygenase (Photinus pyralis) (UniProt P08659); assay: Biochemical firefly luciferase enzyme assay for NPC (AID 624030);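 further: purified P. pyralis luciferase at 10 nM with luciferin and ATP substrate; 0% = DMSO and -100% = full luciferase inhibition by PTC124 control; nearly all actives have a fitted effect of over 70% in size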; conditions: purified P. pyralis luciferase, luminescence, 5 min; series mostly up to 58.6 µM
# Chain of Luciferin 4-monooxygenase (Photinus pyralis) (P08659 whole entry, looked up): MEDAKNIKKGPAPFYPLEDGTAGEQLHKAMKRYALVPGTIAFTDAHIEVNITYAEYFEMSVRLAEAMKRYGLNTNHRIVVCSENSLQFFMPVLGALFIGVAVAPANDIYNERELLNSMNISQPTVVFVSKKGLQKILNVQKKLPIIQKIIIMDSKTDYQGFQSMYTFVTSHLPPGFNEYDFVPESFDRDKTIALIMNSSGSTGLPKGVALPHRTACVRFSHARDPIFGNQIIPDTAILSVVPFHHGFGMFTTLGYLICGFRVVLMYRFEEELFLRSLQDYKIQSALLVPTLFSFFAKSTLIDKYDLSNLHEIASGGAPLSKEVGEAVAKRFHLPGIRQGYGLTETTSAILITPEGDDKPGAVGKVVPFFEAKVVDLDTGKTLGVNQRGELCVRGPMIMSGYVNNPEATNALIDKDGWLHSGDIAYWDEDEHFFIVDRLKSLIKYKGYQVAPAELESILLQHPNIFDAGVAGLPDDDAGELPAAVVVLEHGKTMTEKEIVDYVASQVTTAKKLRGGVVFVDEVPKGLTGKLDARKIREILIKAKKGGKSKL
# Method in brief: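 Counter-screen for direct inhibition of the luciferase enzyme by approved-drug library compounds, run at 10 nM enzyme in 50 mM Tris acetate (final). Luminescence was read within 5 min of enzyme-buffer addition and normalized to PTC124 versus DMSO (0%).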
# [14] = S16 Schwann cell PMP22 intronic element firefly luciferase assay (AID 624032); conditions: S16 rat Schwann cells, PMP22 element FLuc, 24 h; series mostly up to 57.5 µM;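 further: plate controls were DMSO for no effect and PTC124 positive control mean for full effect; nearly all actives have a fitted effect of over 30% in size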
# Method in brief: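 Rat S16 Schwann cells stably carrying a PMP22 intronic element-driven Fluc reporter were seeded overnight, then exposed to compounds for 24 h at 37 °C. Luminescence was normalized to PTC124 (positive control) and DMSO (0% activity).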
# [15] = S16 Schwann cell PMP22 intronic element beta-lactamase assay (AID 624044; calls by dose curve;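 further: 0% = DMSO and -100% = potassium clavulanate positive control; nearly all actives have a fitted effect of over 15% in size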); conditions: S16 rat Schwann cells, PMP22 element beta-lactamase FRET, 24 h; series mostly up to 38.3 µM
# Method in brief: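 Beta-lactamase reporter under a PMP22 intronic regulatory element in stable S16 rat Schwann cells; 24 h compound exposure. 460 nm blue signal normalized between DMSO (0%) and potassium clavulanate, with 535 nm FRET tracking viability; curves classed by r2 and response.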
# [16] = qHTS profiling for inhibitors of Plasmodium falciparum proliferation (AID 504749); further: nearly all actives have a fitted effect of over 60% in size; further: potency means the concentration at half of the fitted maximal effect;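 on activity, negative = inhibition: 0% = DMSO vehicle and full inhibition = artemisinin control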; conditions: P. falciparum in erythrocytes, SYBR Green DNA, 72 h; at 28.7 µM (top of the series); parasite line B
# Method in brief: (§1)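 Fluorescence of SYBR Green-bound parasite DNA, read at 485/535 nm, served as the growth measure. Infected erythrocytes were cultured with compound 72 h; artemisinin (0.29 uM) and DMSO wells defined the normalization range.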
# 7G8 = assay: as above; conditions: P. falciparum in erythrocytes, SYBR Green DNA, 72 h; series mostly up to 28.7 µM
# Method in brief: as §1
# AA1029 = assay: as above; conditions: P. falciparum in erythrocytes, SYBR Green DNA, 72 h; series mostly up to 28.7 µM
# Method in brief: as §1
# C2A = assay: as above; conditions: P. falciparum in erythrocytes, SYBR Green DNA, 72 h; series mostly up to 28.7 µM
# Method in brief: as §1
# CP185 = assay: as above; conditions: P. falciparum in erythrocytes, SYBR Green DNA, 72 h; series mostly up to 28.7 µM
# Method in brief: as §1
# CP192 = assay: as above; conditions: P. falciparum in erythrocytes, SYBR Green DNA, 72 h; series mostly up to 28.7 µM
# Method in brief: as §1
# CP194 = assay: as above; conditions: P. falciparum in erythrocytes, SYBR Green DNA, 72 h; series mostly up to 28.7 µM
# Method in brief: as §1
# CP201 = assay: as above; conditions: P. falciparum in erythrocytes, SYBR Green DNA, 72 h; series mostly up to 28.7 µM
# Method in brief: as §1
# CP203 = assay: as above; conditions: P. falciparum in erythrocytes, SYBR Green DNA, 72 h; series mostly up to 28.7 µM
# Method in brief: as §1
# CP211 = assay: as above; conditions: P. falciparum in erythrocytes, SYBR Green DNA, 72 h; series mostly up to 28.7 µM
# Method in brief: as §1
# CP238 = assay: as above; conditions: P. falciparum in erythrocytes, SYBR Green DNA, 72 h; series mostly up to 28.7 µM
# Method in brief: as §1
# CP252 = assay: as above; conditions: P. falciparum in erythrocytes, SYBR Green DNA, 72 h; series mostly up to 28.7 µM
# Method in brief: as §1
# CP262 = assay: as above; conditions: P. falciparum in erythrocytes, SYBR Green DNA, 72 h; series mostly up to 28.7 µM
# Method in brief: as §1
# CP297 = assay: as above; conditions: P. falciparum in erythrocytes, SYBR Green DNA, 72 h; series mostly up to 28.7 µM
# Method in brief: as §1
# CP329 = assay: as above; conditions: P. falciparum in erythrocytes, SYBR Green DNA, 72 h; series mostly up to 28.7 µM
# Method in brief: as §1
# ICS = assay: as above; conditions: P. falciparum in erythrocytes, SYBR Green DNA, 72 h; series mostly up to 28.7 µM
# Method in brief: as §1
# P93_24 = assay: as above; conditions: P. falciparum in erythrocytes, SYBR Green DNA, 72 h; series mostly up to 28.7 µM
# Method in brief: as §1
# TAB109 = assay: as above; conditions: P. falciparum in erythrocytes, SYBR Green DNA, 72 h; series mostly up to 28.7 µM
# Method in brief: as §1
# W2 = assay: as above; conditions: P. falciparum in erythrocytes, SYBR Green DNA, 72 h; series mostly up to 28.7 µM
# Method in brief: as §1
# [17] = molecular target: Glucocorticoid receptor (Homo sapiens) (UniProt P04150); assay: GR-GFP Redistribution (AID 450;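 active means compounds whose dose series gives a full or clear partial fitted curve of increased nuclear translocation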; further: potency means the concentration at half of the fitted maximal effect); conditions: U2OS GR-GFP nuclear translocation, laser cytometry, 2 h
smiles,measurement,setting,value
O=S(=O)(c1ccccc1)N1CCC[C@@]2(CCN(Cc3ccccc3)C2)C1,Potency,[1],> 11.4 µM
same,"activity change, negative = inhibition",[2],6.44%
same,Potency,[3],20 µM (active)
same,"activity change, negative = inhibition",[4],-28.9%
same,"activity, negative = inhibition",[5],-5.04%
same,Potency,[6],> 46 µM
same,Potency,[7],inactive
same,Potency,[8],inactive
same,Potency,[9],inactive
O=C(O)[C@@H](O)[C@@H](O)[C@H](O)[C@H](O)CO,Potency,[1],> 11.4 µM
same,"activity change, negative = inhibition",[2],-1.8%
same,"activity change, negative = inhibition",[3],-5.5% [at 2.29 µM]
same,"activity change, negative = inhibition",[4],5.42%
same,"activity, negative = inhibition",[5],-3.53%
same,Potency,[7],inactive
same,Potency,[8],inactive
same,Potency,[10],5.01 µM (active)
same,outcome,[11],inactive
same,Potency,[12],inactive
same,outcome,[13],inactive
same,Potency,[14],inactive
same,outcome,[15],inactive
same,"activity, negative = inhibition",[16],-24%
same,Potency,7G8,2 µM (active)
same,Potency,AA1029,inactive
same,Potency,C2A,inactive
same,Potency,CP185,inactive
same,Potency,CP192,inactive
same,Potency,CP194,inactive
same,Potency,CP201,inactive
same,Potency,CP203,inactive
same,Potency,CP211,inactive
same,Potency,CP238,inactive
same,Potency,CP252,inactive
same,Potency,CP262,inactive
same,Potency,CP297,inactive
same,Potency,CP329,inactive
same,Potency,ICS,2.24 µM (active)
same,Potency,P93_24,10 µM (active)
same,Potency,TAB109,10 µM (active)
same,Potency,W2,4.78 µM (active)
C[C@H]1C[C@H]2[C@H]3CCC4=CC(=O)C=C[C@@]4(C)[C@]3(F)[C@H](O)C[C@]2(C)[C@@]1(O)C(=O)COP(=O)(O)O,Potency,[1],> 11.4 µM
same,"activity change, negative = inhibition",[2],-4.3%
same,Potency,[3],inactive
same,"activity change, negative = inhibition",[4],15.9%
same,"activity, negative = inhibition",[5],-7.89%
same,Potency,[7],inactive
same,Potency,[8],inactive
CN(C)CCCNc1cc(O)c2c(c1O)C(=O)c1ccccc1C2=O,Potency,[1],> 11.4 µM
same,"activity change, negative = inhibition",[2],9.25%
same,"activity change, negative = inhibition",[3],-23.1% [at 2.29 µM]
same,"activity change, negative = inhibition",[4],23.5%
same,"activity, negative = inhibition",[5],26%
same,Potency,[6],> 9.22 µM
same,Potency,[7],inactive
same,Potency,[8],inactive
CC(=O)N[C@@H]1CONC1=O,Potency,[1],> 11.4 µM
same,"activity change, negative = inhibition",[2],10.9%
same,Potency,[3],inactive
same,"activity change, negative = inhibition",[4],5.02%
same,Potency,[17],> 46 µM
same,Potency,[6],> 9.22 µM
same,Potency,[7],inactive
same,Potency,[8],inactive
Nc1nc(-c2cc(-c3cccc4ccccc34)nc(N)n2)cc(-c2cccc3ccccc23)n1,Potency,[1],> 11.4 µM
same,"activity change, negative = inhibition",[2],-7.45%
same,"activity change, negative = inhibition",[3],-4.4% [at 2.29 µM]
same,"activity change, negative = inhibition",[4],3.93%
same,"activity, negative = inhibition",[5],-4.92%
same,Potency,[7],inactive
same,Potency,[8],inactive
